From PubChem BioAssay
Sampled rows, rich in hits. Any-hit rate of the full collection: about 1.7%.
RXFP1 ag = qHTS Assay for Agonists of the Relaxin Receptor RXFP1; Relaxin receptor 1 (Homo sapiens), Q9HBX9; HEK293T-RXFP1 cAMP TR-FRET, 30 min; response scale: percent of porcine relaxin response, buffer zero; Potency, µM (titrated, usually from 57.5 µM), hits mostly activators; 0.3% of 370,000 active; AID 2676, 2010; active means well fitted activation curve with a large enough effect; inconclusive means small, poorly fitted or top-dose-only effect; further: nearly all actives have a fitted effect of over 60% in size
Target sequence (Q9HBX9 whole entry, looked up): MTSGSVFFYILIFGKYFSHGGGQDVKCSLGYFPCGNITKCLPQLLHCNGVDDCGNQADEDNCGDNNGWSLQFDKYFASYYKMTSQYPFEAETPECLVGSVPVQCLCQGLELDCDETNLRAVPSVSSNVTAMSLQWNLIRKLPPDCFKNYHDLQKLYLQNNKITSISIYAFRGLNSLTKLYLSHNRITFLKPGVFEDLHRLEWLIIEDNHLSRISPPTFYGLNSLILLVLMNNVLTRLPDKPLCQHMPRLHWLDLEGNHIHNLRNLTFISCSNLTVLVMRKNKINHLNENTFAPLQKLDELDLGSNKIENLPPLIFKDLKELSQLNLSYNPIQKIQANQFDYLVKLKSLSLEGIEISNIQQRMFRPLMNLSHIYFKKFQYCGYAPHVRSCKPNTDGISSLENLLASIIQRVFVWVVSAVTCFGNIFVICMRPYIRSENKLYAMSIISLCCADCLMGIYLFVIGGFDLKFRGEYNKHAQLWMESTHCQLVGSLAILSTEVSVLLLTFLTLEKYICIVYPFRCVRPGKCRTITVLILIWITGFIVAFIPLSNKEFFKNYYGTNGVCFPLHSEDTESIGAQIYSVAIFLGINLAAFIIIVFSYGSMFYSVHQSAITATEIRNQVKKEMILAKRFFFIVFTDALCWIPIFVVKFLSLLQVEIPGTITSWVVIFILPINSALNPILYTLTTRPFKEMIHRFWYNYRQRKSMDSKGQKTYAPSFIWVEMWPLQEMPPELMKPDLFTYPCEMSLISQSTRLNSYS
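HEK293T cells stably expressing RXFP1 were pretreated with the PDE4 inhibitor Ro 20174, exposed to compounds for 30 min at 37C, lysed, and cAMP was read by TR-FRET. Data normalized to buffer (basal) and 29 nM porcine relaxin (100%).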
KCNH2 3.1 inh = qHTS for Inhibitors of KCHN2 3.1: Mutant qHTS. Potassium voltage-gated channel subfamily H member 2, brain isoform KCNH2 3.1 (human). U2OS KCNH2 3.1, thallium flux FluxOr; stronger effect = lower value. activity change, % (tested at about 1.8 µM). 0.95% of 340,000 active;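 active means maximum activity change below -70%; inconclusive means maximum activity change from -70% to -50%; inactive means maximum activity change above -50%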;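 further: thallium influx rate constant from kinetic fluorescence after stimulation buffer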
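Steps: virus added to U2OS suspension (4 h, RT, dark); medium with 10% FBS added, cells plated, 37 C overnight; FluxOr/Red40 loading buffer 45 min RT; stimulation buffer, 2 min kinetic read; rate constant normalized.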
RXFP1 antagonist = qHTS Assay for Antagonists of the Relaxin Receptor RXFP1. Relaxin receptor 1 (Homo sapiens), Q9HBX9. HEK293-RXFP1, relaxin-stimulated cAMP HTRF, 30 min; stronger effect = lower value. activity change, negative = inhibition, % at 57.5 µM. 0.59% of 350,000 active;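 active means activity change of -60% or lower, but not beyond a set lower limit; inconclusive means change between -60% and -40%, or beyond the set limit; inactive means change above -40%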
pAkt inh = HTS Assay for Inhibitors of Akt Phophorylation: Primary Screen; Neuro2A IGF-stimulated pAkt S473 HTRF, 20 min; stronger effect = lower value; activity change, % for hits at 50 µM; 0.32% of 360,000 active; AID 651550, 2012; in the data active means activity change below about -80%; inconclusive means mostly about -51% to -80%
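Neuro2A cells (4,500/well, DMEM with 0.5% FBS) were treated with compound at a single 50 µM final concentration, stimulated with 6 nM IGF for 20 min at 37 °C, and lysed. Phospho-Akt Ser473 was read by HTRF as 665/615 ratio ×10^4.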
KCNH2 WT inh = qHTS for Inhibitors of KCHN2 3.1: Wildtype qHTS | Voltage-gated inwardly rectifying potassium channel KCNH2 (Homo sapiens), Q12809 | U2OS, BacMam KCNH2, thallium flux FluxOr; stronger effect = lower value | activity change, % at 1.84 µM | 0.37% of 340,000 active;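 active means maximum activity change below -70%; inconclusive means maximum activity change between -70% and -50%; inactive means maximum activity change above -50%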
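U2OS cells transduced with wild-type KCNH2 virus are loaded with FluxOr dye for 45 min, and thallium flux is measured in kinetic reads before and after stimulation buffer. Rate constants are normalized to DMSO controls.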
Each line names hits and unclear results; the compound was inactive in the other large screens.

COc1ccccc1C1C2=C(CCCC2=O)N(CC(=O)O)C2=C1C(=O)CCC2	none
COc1cc(OC)c2ccc(=O)oc2c1C(CC(=O)N1CCCC1)c1ccc(N(C)C)cc1 (stereo not drawn)	none (no result: KCNH2 3.1 inh, RXFP1 antagonist, KCNH2 WT inh)
O=C(CN1CCN(Cc2ccc(Cl)cc2)C1=O)NCCCN1CCN(c2ccc(F)cc2)CC1	KCNH2 3.1 inh -97, KCNH2 WT inh -116
N#C/C(=C/c1ccc(-c2ccccc2)o1)c1nc(-c2cccs2)cs1	KCNH2 3.1 inh -76
Cc1cc(Br)c2c(c1)/C(=C/C(=O)c1cccs1)C(=O)N2	none (no result: RXFP1 antagonist)
N#CCC(=O)NNC(=S)Nc1ccccc1C(F)(F)F	none
COc1ccc(CCC(=O)NCc2nc3cccnc3n2Cc2ccc(C)cc2)cc1	none (no result: KCNH2 3.1 inh, pAkt inh, KCNH2 WT inh)
Cc1ccc(C(=O)NNC(=O)C2CCN(S(=O)(=O)c3ccc(C)cc3)CC2)cc1	none
Cn1c(=O)c2c(ncn2CCC(=O)N/N=C/c2ccccc2)n(C)c1=O	RXFP1 ag inconclusive
O=C(CN1CCN(Cc2ccc(Cl)cc2)C1=O)NCCCN1CCOCC1	none (no result: RXFP1 antagonist)
CCc1ccc(NC(=O)NCC2CCN(Cc3cccc(Cl)c3)CC2)cc1	KCNH2 3.1 inh -91.4
CN(c1ccc(OCC(=O)N2CCCC2)cc1)S(=O)(=O)c1ccc(Cl)cc1	KCNH2 WT inh -132.9
COC(=O)[C@@H]1[C@@H](C#N)C2(c3ccccc3-c3ccccc32)N(c2ccc(Cl)cc2)N1C#N	RXFP1 antagonist -73
Cc1cc(-c2ccc(C)c(S(=O)(=O)N3CCN(c4ccc([N+](=O)[O-])cc4)CC3)c2)on1	KCNH2 3.1 inh -95.6
Cc1cc(C)nc(SCc2nnc(SCc3ccc([N+](=O)[O-])cc3)n2Cc2ccco2)n1	none
O=C(NCCC1CCCCN1S(=O)(=O)c1ccccc1)C(=O)Nc1ccccc1 (stereo not drawn)	none
COc1ccc(-n2c(SCC(=O)Nc3cc(C)on3)nc3c([nH]c4ccccc43)c2=O)cc1	RXFP1 ag inconclusive (no result: RXFP1 antagonist)
O=C(NCc1ccccn1)c1ccc(Cn2c(=S)[nH]c3ccccc3c2=O)cc1	RXFP1 antagonist -77.5
O=C(NCC(=O)N1CCN(S(=O)(=O)c2ccccc2)CC1)c1ccc2ccccc2c1	none
O=C(CNc1cc(S(=O)(=O)N2CCCC2)ccc1OCC(F)(F)F)Nc1cccc(C(F)(F)F)c1	none
CCn1c(=O)n(CC)c2cc(S(=O)(=O)Nc3ccccc3C)c(C)cc21	pAkt inh -89%
COCCNC(=O)CN1c2ccccc2CC1C (stereo not drawn)	none
CC(NS(=O)(=O)c1ccc([N+](=O)[O-])cc1)C(=O)NN (stereo not drawn)	none (no result: KCNH2 WT inh)
COC(=O)CSc1nnc(CSc2nc(C)cc(C)n2)n1Cc1ccco1	pAkt inh -96.6%
CC1CC(C)CN(CC(=O)Nc2ccc3c(c2)OCCO3)C1 (stereo not drawn)	KCNH2 3.1 inh -139.0, KCNH2 WT inh -112.9
Cc1ccc(-n2nc(C(=O)O)c(O)cc2=O)cc1	none
COc1ccc(C(=O)C2CCCN(Cc3cccn3-c3nccs3)C2)cc1OC (stereo not drawn)	KCNH2 3.1 inh inconclusive
CC(CSc1nnnn1-c1ccccc1)Cn1c(N2CCCC2)nc2c1c(=O)[nH]c(=O)n2C (stereo not drawn)	none
CCOC(=O)c1c(C)[nH]c(C)c1C(=O)COC(=O)c1nn(CC)c(=O)c2ccccc12	KCNH2 WT inh -102.4 (no result: RXFP1 ag)
CC(=O)Nc1ccc(SCC(=O)NC(=O)c2ccc(S(=O)(=O)N(C)C)cc2)cc1	KCNH2 WT inh -94.2 (no result: RXFP1 ag)
COc1ccc(CN2CCN(Cc3ccc4ccccc4c3)CC2)cc1OC	KCNH2 3.1 inh -87.6
Cc1ccc(S(=O)(=O)N2CCC(C(=O)NNC(=O)c3ccccc3)CC2)cc1	KCNH2 3.1 inh -115
N#CCCSc1ncnc2c1oc1ccccc12	RXFP1 ag 14.1µM
O=C(CN1CCN(c2ccc(F)cc2)CC1)NCc1ccc(Cl)cc1	KCNH2 3.1 inh -77
CN1CCN(C(=O)C23CC4CC(C)(CC(C)(C4)C2)C3)CC1	none
O=C(OCc1nnc(-c2ccccc2)o1)c1ccc(Br)o1	RXFP1 antagonist -73.2
CC1(C(=O)NS(=O)(=O)c2ccccc2OC(F)(F)F)CCN1C(=O)c1ccccc1 (stereo not drawn)	none (no result: RXFP1 ag, KCNH2 3.1 inh, RXFP1 antagonist, KCNH2 WT inh)
COC(CNC(=O)c1ccc(Cn2c(=S)[nH]c3cc4c(cc3c2=O)OCO4)cc1)OC	RXFP1 antagonist -98.1
COc1cc(-c2nn3c(COc4ccccc4)nnc3s2)cc(OC)c1OC	none
O=S(=O)(Nc1ccccc1O)c1cccc2cccnc12	none
COc1cc(CN2CCN(C(O)(c3ccccc3)c3ccccc3)CC2)cc(OC)c1OC	KCNH2 3.1 inh -75.5
CC(C)Oc1cccc(C(=O)C2CCCN(Cc3cccn3-c3ccccn3)C2)c1 (stereo not drawn)	KCNH2 3.1 inh -81, KCNH2 WT inh inconclusive
O=c1c(Cl)c(Nc2cccc(Cl)c2)cnn1-c1nc2ccccc2s1	KCNH2 3.1 inh -106
O=C(COC(=O)Cc1ccc(Cl)cc1)NCCc1ccccc1	none
CC(=O)c1c(OC(=O)c2cccc(Cl)c2)c2ccccc2n1C	none (no result: RXFP1 antagonist)
CCOC(=O)C1CCN(C(=O)Cn2nc(CC)n3c(cc4sccc43)c2=O)CC1	none (no result: KCNH2 3.1 inh, pAkt inh, KCNH2 WT inh)
Cc1ccc(Sc2c(C)nn(C(=O)c3cccc(S(=O)(=O)N4CCOCC4)c3)c2C)cc1	none
Cn1cc(C(=O)c2ccc(Cl)cc2Cl)cc1C(=O)N/N=C(\N)COc1ccc(F)cc1	none
COc1cc(CNCCO)cc(Br)c1OCc1ccccc1Cl	RXFP1 antagonist -76
CC12CC3CC(C)(C1)CC(C(=O)N1CCCC1)(C3)C2	RXFP1 antagonist -88.3
Cn1cc(C(=O)c2ccc(Cl)cc2Cl)cc1C(=O)N/N=C(\N)COc1ccc(Cl)cc1	KCNH2 3.1 inh -73
CN1/C(=C/C(=O)c2cccs2)Sc2ccccc21	none (no result: KCNH2 3.1 inh, RXFP1 antagonist, pAkt inh, KCNH2 WT inh)
O=C(Nc1ccc(Br)cn1)c1cccc2c1-c1ccccc1C2=O	none
Cn1cnc2c(F)c(Nc3ccc(Br)cc3Cl)c(C(=O)NOCCO)cc21	none (no result: RXFP1 ag, KCNH2 3.1 inh, pAkt inh, KCNH2 WT inh)
CCOc1ccc(S(=O)(=O)N(C)c2ccc(OCC(=O)Nc3ccccc3F)cc2)cc1	none
Cc1cc(C)cc(NC(=O)NNC(=O)c2cc3occc3[nH]2)c1	none
COc1ccc(OC)c(NC(=O)c2nc(S(=O)(=O)Cc3ccc(F)cc3)ncc2Cl)c1	RXFP1 antagonist -107.2 (no result: KCNH2 3.1 inh, pAkt inh, KCNH2 WT inh)
COc1cccc(-c2sc3ccccc3c2-c2ccc(OCCN3CCCC3)cc2)c1	none (no result: RXFP1 ag, RXFP1 antagonist)
Cc1cccc(Nc2nc(N)c([N+](=O)[O-])c(N3CC(C)CC(C)C3)n2)c1 (stereo not drawn)	none
O=C(Nc1ccnn1C1CCN(Cc2ccc(OC(F)F)cc2)CC1)C1CCCC1	KCNH2 3.1 inh -82.8, KCNH2 WT inh -102.0
